# From PubChem
# ERG Ets-DNA blk: ERG Ets/DNA interaction inhibition. P11308. fluorescence polarization, His-ERG Ets domain / labelled DNA. Potency, µM (doses to about 76.9 µM), for the others: at the highest dose FP activity, negative = inhibition, most hits filed as inhibitors. actives 0.028% (n = 370,000). AID 624246; active means well fitted inhibition curve with a large enough effect in the polarisation, with a control signal flat; inconclusive means small, poorly fitted or top-dose-only effect, or effect the other way, or a change in a side signal; inactive means no such curve, though single readings can be large or run the other way; the % refers to the polarisation;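 further: polarization taken with two DNA probes labelled with fluorescein and Texas red; % of control where 0% means no effect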
#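 His-tagged ERG Ets domain (1 uM in the protein solution; 300mM KCl, 50mM Tris-HCl, 1mM EDTA, 1mM DTT, pH 7.5) received compound, then a probe mix of 5 nM fluorescein-DNA and 100nM Texas-615-DNA. Fluorescence polarization was read for both dyes.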
# TR SRC2 fluor cs: Texas Red fluorescence interference in TRb-SRC2 counter-screen; AID 1479; Potency, µM (titrated, usually from 106 µM), inactives show at the top dose fluorescence change, negative = quenching; TRb/SRC2 Texas Red total fluorescence interference; actives 0.29% (n = 280,000); active means well fitted curve in either direction with a large enough effect; inconclusive means small, poorly fitted or top-dose-only effect; further: on the % scale 0 is the no-effect control and ±100 the full control effect
#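 Human TRb ligand-binding domain at 0.6 uM with 20 nM Texas Red SRC2 peptide in Tris buffer containing 1 uM T3 and 5% DMSO, incubated with compound 5 h at ambient temperature. Total fluorescence (555/632 nm) calculated as parallel + 2 × perpendicular.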
# TRb SRC2 PPI: TRbeta-SRC2 interaction inhibition. P10828. TRbeta-SRC2 peptide binding, fluorescence polarization; receptor liganded with 1 µM T3. Potency, µM (series often up to 106 µM), inactives show top-dose activity change, negative = inhibition, most hits filed as inhibitors. actives 0.065% (n = 280,000). AID 1469; active means well fitted inhibition curve with a large enough effect; inconclusive means small, poorly fitted or top-dose-only effect, or effect the other way;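 further: plate controls were bound peptide for no effect and peptide without receptor for full effect; nearly all actives have a fitted effect of over 50% in size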
# Target sequence (P10828 whole entry, looked up): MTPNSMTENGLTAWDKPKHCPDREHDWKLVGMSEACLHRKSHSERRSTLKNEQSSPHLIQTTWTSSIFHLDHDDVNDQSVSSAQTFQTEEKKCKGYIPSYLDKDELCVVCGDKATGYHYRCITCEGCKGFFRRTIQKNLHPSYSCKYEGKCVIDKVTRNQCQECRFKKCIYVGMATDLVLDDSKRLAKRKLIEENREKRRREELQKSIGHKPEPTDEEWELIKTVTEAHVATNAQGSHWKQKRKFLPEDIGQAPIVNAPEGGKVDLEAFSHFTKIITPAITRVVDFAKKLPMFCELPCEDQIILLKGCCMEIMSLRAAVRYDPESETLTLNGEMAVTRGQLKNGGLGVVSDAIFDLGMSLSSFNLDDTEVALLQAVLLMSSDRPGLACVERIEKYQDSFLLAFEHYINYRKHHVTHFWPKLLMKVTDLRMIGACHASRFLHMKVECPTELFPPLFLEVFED
#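 Fluorescence polarization of 20 nM Texas Red SRC2 peptide with 0.6 uM human TRb ligand-binding domain, in Tris buffer with 1uM T3 and 5% DMSO. Incubated 5 hr ambient; normalized to unbound and bound controls.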
# Active calls of the source: *; ? = inconclusive; · = not tested or not shown; ! = repeats disagree; [ ] = another dose, or the depositor's remark. The entries come from a sample that favours hits as a whole. Potency means the concentration at half of the fitted maximal effect.
SMILES,ERG Ets-DNA blk,TR SRC2 fluor cs,TRb SRC2 PPI
Cc1ccccc1C(=O)/C(C#N)=N/Nc1c(C)n(C)n(-c2ccccc2)c1=O,-3%,8%,-3%
COc1cc(O)c2c(c1)oc(=O)c1c3cc(O)c(O)cc3oc21,·,35µM*[quencher],?
Cc1ccc(Cn2c(SCc3ccc(C(=O)N4CCCCCC4)cc3)nc3ccncc32)cc1,0%,-1%,3%
C=CCc1cc(C)ccc1OCC(O)CN1CCN(c2ccccc2)CC1 (stereo not given),-11%,1%,-15%
COc1ccc(OC)c(CNC(=O)C2CCN(c3ncnc4c3nc3n4CCCCC3)CC2)c1,3%,9%,1%
CCOC(=O)c1cc(S(=O)(=O)N2CCN(c3ccc(C)cc3C)CC2)[nH]n1,-7%,-3%,-1%
CCOC(=O)c1cc(S(=O)(=O)NCc2cccc(Cl)c2)[nH]n1,-7%,-24%,8%
COc1cccc2c1C(=O)c1c(O)c3c(c(O)c1C2=O)C[C@@](O)(C(C)=O)C[C@@H]3O[C@H]1C[C@H](N)[C@H](O)[C@H](C)O1,0.79µM*,45µM*![fluorescent],22µM*!
CCOC(=O)c1c(-c2ccccc2)oc2ccc(NS(=O)(=O)c3ccc(C)cc3)cc12,6%,40µM*[quencher],-12%
Cc1cccc(NC(=O)CN2C(=O)c3cccc4cccc2c34)c1C,-9%,6%,3%
COc1cc(OC)c(-c2c3cc(O)c(=O)cc-3oc3cc(O)c(O)cc23)cc1OC,-158%,40µM*[fluorescent],?
Oc1ccc(C(c2ccc(O)cc2)C(Cl)(Cl)Cl)cc1,·,-1%[201 µM],2%[201 µM]
CCN(Cc1c(F)cccc1Cl)c1c([N+](=O)[O-])cc(C(F)(F)F)cc1[N+](=O)[O-],·,-2%[201 µM],-4%[201 µM]
O=C(NCCc1ccccc1)c1cc(Nc2ccccc2)nc2ccccc12,0%,-1%,-6%
CCCCNC(=O)Cn1c(=O)n(C)c2ccccc21,3%,-2%,6%
Cc1c(C2=CCN(S(=O)(=O)c3ccc(Br)cc3)CC2)c2ccccc2n1C,9%,28µM*[fluorescent],?
CCN1CCN(C(=O)Cn2c(-c3cccs3)cc3ccccc32)CC1,-3%,6%,3%
CCC(=O)/C=C1/Sc2ccc(OC)cc2N1CCO,1%,-3%,0%
Cc1ccc(NC(=O)CN2C(=O)COc3ccc(S(=O)(=O)N4CCOCC4)cc32)c(Cl)c1,4%,1%,4%
CC(=O)N1c2c(cc(Br)cc2S(=O)(=O)N2CCN(c3cccc(Cl)c3)CC2)CC1C (stereo not given),-9%,-2%,10%
Cc1cc(NC(=O)CN(C)S(=O)(=O)c2ccc3c(c2)CCCC(=O)N3)ccc1Br,1%,-1%,5%
CCOC(=O)Cn1c(=O)n(-c2ccc(Cl)cc2)c2nc(-c3ccc(Cl)cc3)nc(C(N)=O)c21,0%,-3%,1%
C=C1C[C@]23CC[C@H]4C(CO)(CO)C[C@@H](O)C[C@@]4(C)[C@@H]2CC[C@H]1C3,·,-1%,5%
CCOc1ccc(CCNC(=O)c2ccc(-n3c(C)cc4c3CCC(C)C4)cc2)cc1OCC (stereo not given),-3%,2%,-3%
CN(C)/C=C1\SC(=S)N(c2ccc(F)cc2)C1=O,78%,1%,-4%
SMILES,ERG Ets-DNA blk,TR SRC2 fluor cs,TRb SRC2 PPI
O=S(=O)(NCc1ccc(Cl)cc1)c1ccc2[nH]c3c(c2c1)CCCC3,3%,25µM*[quencher],-7%
CN(C)c1ccc(C(=C2C=CC(=[N+](C)C)C=C2)c2ccc(N(C)C)cc2)cc1,·,-10%[201 µM],100µM*
Cc1ccc2oc3c(c(=O)c2c1)C(c1ccc(O)cc1)N(CCCN(C)C)C3=O (stereo not given),0%,5.6e-05µM*[quencher],-18%
COC(=O)C1C[C@@H]2C3=C(C(=O)[C@@](C)(NC(=O)c4ccccc4)C3[C@H](C(=O)OC)C1)[C@H](C)n1c(=O)n(-c3ccccc3)c(=O)n12 (stereo not given in full),·,0%,-7%
CN(CC(=O)NCc1ccccc1)S(=O)(=O)c1ccc2[nH]c3c(c2c1)CCCC3,-3%,0%,-4%
COc1ccc(C2c3c(-c4ccccc4)n[nH]c3C(=O)N2c2ccc(C(=O)O)cc2)c(OC)c1 (stereo not given),-2%,-1%,4%
O=c1/c(=C/c2ccc(O)c([N+](=O)[O-])c2)sc2nc3ccccc3n12,-2%,-2%,-3%
O=S(=O)(Nc1cccc(Cl)c1)c1ccc2[nH]c3c(c2c1)CCCCCC3,3%,126µM*[quencher],-15%
CCC(=O)N1c2ccccc2CC1C(=O)NCCc1ccccc1OC (stereo not given),1%,-2%,-9%
CCOc1ccc(CC(=O)NCc2ccc3c(c2)cc(C)n3C)cc1,40µM*,0%,8%
CCOc1ccc(C(=O)c2cn(CC(=O)Nc3ccc(F)c(F)c3)c3cc4c(cc3c2=O)OCCO4)cc1,2%,-1%,-6%
O=S(=O)(NCc1ccc(F)cc1)c1ccc2[nH]c3c(c2c1)CCCC3,1%,3%,-1%
CCCCCCC1Cc2cc(OC)c(OC)cc2C(C(C(=O)OCC)C(=O)OCC)O1 (stereo not given),·,-5%[11.2 µM],1%[11.2 µM]
O=C1CCCCCCCCCCC1,·,0%[201 µM],-4%[201 µM]
CC(CCO)Nc1nc2c(c(=O)n(C)c(=O)n2C)n1Cc1ccc(Br)cc1 (stereo not given),-8%,0.0071µM*[quencher],-21%
COc1ccc(C2=NN(C(C)=O)C(c3cn(-c4ccccc4)nc3-c3cccs3)C2)cc1 (stereo not given),0%,-1%,2%
Cc1c2cc(O)c(=O)cc-2oc2cc(O)c(O)cc12,?,9%,-13%
O=c1cc(-c2ccccc2)oc2cc(O)c(O)c(O)c12,16%,45µM*![quencher],?
O=C(Nc1nnc(SCc2cc(=O)n3cc(Cl)ccc3n2)s1)c1cccc(F)c1,4%,0%,3%
COc1cccc([C@@H]2Oc3ccc(Br)cc3C(=O)[C@H]2OC(=O)Nc2cc(OC)c(OC)c(OC)c2)c1,·,0%,-2%
COC(=O)c1ccc(NC(=O)C(=O)NCC(c2cccnc2)N2CCN(c3ccccc3)CC2)cc1 (stereo not given),7%,-1%,0%
CCc1ccc(NC(=O)C(=O)NCC(c2cccnc2)N2CCN(c3ccc(F)cc3)CC2)cc1 (stereo not given),2%,100µM*[quencher],-18%
NS(=O)(=O)c1ccc(NC(=S)NC(=O)c2ccc(-c3ccccc3)cc2)cc1,-7%,0.32µM*[quencher],-22%[53 µM]
CCS(=O)(=O)c1ccc(O)c(Nc2cc(C)nc(SC)n2)c1,6%,0.1µM*[quencher],-26%
COc1ccc(C)cc1NC(=O)C(=O)NCC(c1cccnc1)N1CCN(c2ccccc2F)CC1 (stereo not given),1%,-4%,-4%
SMILES,ERG Ets-DNA blk,TR SRC2 fluor cs,TRb SRC2 PPI
CN1\C(=C/C=C/C=C/C=[N+](C)C)C(C)(C)c2ccccc21,·,50µM*[fluorescent],?
CCC(=O)N1CCc2cc(Br)cc(S(=O)(=O)CCC(=O)Nc3cccc(Cl)c3)c21,0%,-3%,4%
CCOC(=O)c1sc(Nc2nc3cc4c(cc3s2)OCO4)cc1C,0%,0.32µM*[quencher],2%
CCc1nn(CC(=O)NCCOC)c(=O)c2cc3cc(F)ccc3n12,-1%,-12%,12%
COc1cccc2c1C(=O)c1c(O)c3c(c(O)c1C2=O)C[C@@](O)(C(=O)CO)C[C@@H]3OC1C[C@@H](N)[C@H](O)[C@H](C)O1 (stereo not given in full),·,40µM*[fluorescent],14µM*
CCc1ccc(OCC(=O)NCC(c2ccc(OC)cc2)N2CCOCC2)cc1 (stereo not given),1%,-11%,-1%
Cc1ccc2oc(=O)c3c4cc(O)c(O)cc4oc3c2c1,·,-10%,10%
CCCCCCCC(=O)OC,·,-3%[201 µM],6%[201 µM]
CC(CCO)Nc1nc2c(c(=O)n(C)c(=O)n2C)n1Cc1cccc(Br)c1 (stereo not given),·,-8%,0%
Cc1ccc2oc(C(=O)Nc3ccc(S(=O)(=O)Nc4nc(C)cc(C)n4)cc3)cc(=O)c2c1,5%,32µM*[quencher],-2%
